According to PubChem BioAssay (EPA / NIEHS):
The source made the active and inactive calls. How the source made its calls: active means hit-call score of the fitted dose curve at least 0.9, where 1 is the maximum; inactive means score below 0.9.

Tests used:
[1] = molecular target: Paired box protein Pax-6 (Homo sapiens) (UniProt P26367); assay: ATG_Pax6_CIS: Attagene CIS-FACTORIAL HepG2 Assay for human Paired Box 6 (PAX6) (AID 2282956); details: HepG2 CIS-FACTORIAL PAX6 reporter transcription, RNA readout; actives raise or lower the signal
Chain of Paired box protein Pax-6 (Homo sapiens) (P26367 whole entry, looked up): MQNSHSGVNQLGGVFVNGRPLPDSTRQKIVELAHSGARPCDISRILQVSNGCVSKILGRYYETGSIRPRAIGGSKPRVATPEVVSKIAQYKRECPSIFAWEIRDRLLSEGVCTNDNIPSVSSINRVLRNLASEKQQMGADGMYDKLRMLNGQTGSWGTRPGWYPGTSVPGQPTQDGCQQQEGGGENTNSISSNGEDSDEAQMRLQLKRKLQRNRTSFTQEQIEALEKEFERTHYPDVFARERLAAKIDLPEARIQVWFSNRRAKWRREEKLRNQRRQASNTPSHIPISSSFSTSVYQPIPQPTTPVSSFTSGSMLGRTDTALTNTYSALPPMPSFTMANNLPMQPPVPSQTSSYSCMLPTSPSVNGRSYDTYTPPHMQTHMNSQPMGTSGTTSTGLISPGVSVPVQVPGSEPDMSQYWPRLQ
In short: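 Transient MRTU transfection of HepG2 → compound exposure 24 h → TriZol RNA, oligo(dT) RT → PCR, 6-FAM primer extension, HpaI cut → capillary electrophoresis; activity fitted both directions against DMSO.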

[2] = ATG_PXRE_CIS: Attagene CIS-FACTORIAL HepG2 Assay for human Pregnane X Receptor Element (PXRE) (AID 2282957); details: HepG2 Attagene CIS-FACTORIAL PXRE reporter, mRNA; actives raise or lower the signal
In short: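 Transfect HepG2 with MRTUs (cis promoter elements); dose chemical, incubate 24 h; isolate RNA, RT with oligo(dT), PCR, 6-FAM label, HpaI cut, CE. Gain/loss fit vs DMSO.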

[3] = ATG_PPRE_CIS: Attagene CIS-FACTORIAL HepG2 Assay for human Peroxisome Proliferator-activated Response Element (PPRE) (AID 2282958); details: HepG2 PPRE cis-element reporter, Attagene transcription factor profiling; actives raise or lower the signal
In short: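 Cells are first transfected transiently with the multiplexed reporter library, then dosed for 24 h. Total RNA is reverse-transcribed, amplified, fluorescently end-labeled and HpaI-cut before capillary electrophoresis; activity is fitted bidirectionally against DMSO controls.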

[4] = ATG_Sox_CIS: Attagene CIS-FACTORIAL HepG2 Assay for human SRY-box transcription factor (SOX) (AID 2282960); details: HepG2 Attagene cis-factorial SOX reporter, mRNA; actives raise or lower the signal
In short: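 Transient MRTU transfection of HepG2; 24 h compound incubation; TriZol RNA, oligo(dT) RT, PCR, 6-FAM primer extension, HpaI cut, CE. Bidirectional fit, DMSO = baseline.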

[5] = molecular target: Transcription factor Sp1 (Homo sapiens) (UniProt P08047); assay: ATG_Sp1_CIS: Attagene CIS-FACTORIAL HepG2 Assay for human Specificity Protein 1 (Sp1) (AID 2282961); details: HepG2 Sp1 cis-reporter transcription, actives raise or lower the signal
Chain of Transcription factor Sp1 (Homo sapiens) (P08047 whole entry, looked up): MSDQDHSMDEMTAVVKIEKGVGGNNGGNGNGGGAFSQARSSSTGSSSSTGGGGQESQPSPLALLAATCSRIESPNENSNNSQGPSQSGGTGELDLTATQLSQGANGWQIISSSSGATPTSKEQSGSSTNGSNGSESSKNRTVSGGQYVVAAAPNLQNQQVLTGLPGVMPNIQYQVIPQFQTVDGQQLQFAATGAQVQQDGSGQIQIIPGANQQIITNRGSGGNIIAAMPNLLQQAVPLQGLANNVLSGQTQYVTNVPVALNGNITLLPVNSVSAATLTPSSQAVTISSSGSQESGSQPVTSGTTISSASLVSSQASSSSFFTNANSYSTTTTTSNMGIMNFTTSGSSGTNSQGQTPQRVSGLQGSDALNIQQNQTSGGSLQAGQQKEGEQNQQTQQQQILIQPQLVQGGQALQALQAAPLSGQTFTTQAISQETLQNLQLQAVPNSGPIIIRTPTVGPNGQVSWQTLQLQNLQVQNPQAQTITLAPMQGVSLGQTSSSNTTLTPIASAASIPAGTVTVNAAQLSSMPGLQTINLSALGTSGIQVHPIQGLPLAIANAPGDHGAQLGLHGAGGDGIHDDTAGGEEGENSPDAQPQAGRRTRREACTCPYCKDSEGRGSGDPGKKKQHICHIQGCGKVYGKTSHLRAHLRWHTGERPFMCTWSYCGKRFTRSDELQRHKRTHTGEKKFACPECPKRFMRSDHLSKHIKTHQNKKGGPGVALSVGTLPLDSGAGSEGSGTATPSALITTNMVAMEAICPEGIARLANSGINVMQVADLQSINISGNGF
In short: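 Endogenous Sp1 activity was gauged in human liver HepG2 cells bearing transfected reporter units under a cis-regulating promoter. After 24 h dosing, reporter mRNA was quantified by RT-PCR with capillary electrophoresis, and activity fitted bidirectionally versus DMSO.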

[6] = molecular target: Signal transducer and activator of transcription 3 (Homo sapiens) (UniProt P40763); assay: ATG_STAT3_CIS: Attagene CIS-FACTORIAL HepG2 Assay for human Signal Transducer and Activator of Transcription 3 (STAT3) (AID 2282963); details: HepG2, Attagene cis-factorial STAT3 reporter transcription; actives raise or lower the signal
Chain of Signal transducer and activator of transcription 3 (Homo sapiens) (P40763 whole entry, looked up): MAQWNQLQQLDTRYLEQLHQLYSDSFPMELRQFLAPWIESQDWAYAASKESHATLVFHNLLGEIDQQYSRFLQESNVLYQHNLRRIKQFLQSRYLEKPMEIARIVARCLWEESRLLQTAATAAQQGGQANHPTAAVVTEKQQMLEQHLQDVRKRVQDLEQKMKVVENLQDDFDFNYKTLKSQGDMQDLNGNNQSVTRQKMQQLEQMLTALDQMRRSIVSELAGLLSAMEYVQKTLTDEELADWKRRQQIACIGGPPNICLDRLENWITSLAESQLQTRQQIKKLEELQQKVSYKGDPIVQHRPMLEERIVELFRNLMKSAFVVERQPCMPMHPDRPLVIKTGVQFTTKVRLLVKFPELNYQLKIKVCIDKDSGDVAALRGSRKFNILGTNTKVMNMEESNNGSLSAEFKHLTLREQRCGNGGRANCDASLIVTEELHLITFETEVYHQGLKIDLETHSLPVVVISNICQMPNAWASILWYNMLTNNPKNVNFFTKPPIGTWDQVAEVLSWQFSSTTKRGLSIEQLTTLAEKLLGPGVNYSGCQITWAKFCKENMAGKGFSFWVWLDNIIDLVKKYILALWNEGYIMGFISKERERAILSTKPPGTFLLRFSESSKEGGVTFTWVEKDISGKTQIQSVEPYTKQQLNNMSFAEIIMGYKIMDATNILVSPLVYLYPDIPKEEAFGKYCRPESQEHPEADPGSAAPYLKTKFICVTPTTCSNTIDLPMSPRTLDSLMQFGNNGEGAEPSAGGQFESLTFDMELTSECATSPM
In short: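 HepG2 cells transiently transfected with cis-element-driven multiple reporter transcription units; after 24 h chemical exposure, reporter mRNA measured by RT-PCR, 6-FAM primer-extension labelling, HpaI digestion and capillary electrophoresis. Bidirectional fitting versus DMSO baseline.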

[7] = ATG_TA_CIS: Attagene CIS-FACTORIAL HepG2 Assay for human TA Basal Promoter (AID 2282964); details: HepG2 Attagene CIS-factorial TA basal promoter reporter; actives raise or lower the signal
In short: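 Background-control readout: TA basal promoter reporter mRNA, fitted in both directions relative to DMSO. Measured by RT-PCR and capillary electrophoresis 24 hours after treating HepG2 human liver cells transiently carrying multiplexed cis-regulated reporter constructs.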

[8] = ATG_RORE_CIS: Attagene CIS-FACTORIAL HepG2 Assay for human RAR-related Orphan Receptor Element (RORE) (AID 2282959); details: HepG2 Attagene cis-factorial RORE reporter, mRNA; actives raise or lower the signal
In short: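 Cells were HepG2 carrying transfected cis-regulated reporter constructs, dosed for 24 hours. Total RNA was reverse-transcribed and reporter cDNA amplified, fluorescently labeled and sized by capillary electrophoresis. Activity was fitted bidirectionally relative to DMSO.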

[9] = ATG_SREBP_CIS: Attagene CIS-FACTORIAL HepG2 Assay for human Sterol Regulatory Element Binding (SREBP) (AID 2282962); details: HepG2 Attagene cis-factorial SREBP reporter, mRNA; actives raise or lower the signal
In short: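 Transfected HepG2 (cis-regulated reporter library, endogenous TFs) → compound 24 h → total RNA → oligo(dT) RT → reporter-specific PCR → FAM primer extension, HpaI cut → CE fluorescence. Fit bidirectional vs DMSO.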

CCc1cccc(C)c1N(C(=O)CS(=O)(=O)O)C(C)COC (centres undefined)
outcome [1]: inactive
AC50 [2]: 29.2 µM (active)
outcome [3]: inactive
outcome [4]: inactive
outcome [5]: inactive
outcome [6]: inactive
outcome [7]: inactive

COC(C=C(C)CCC=C(C)C)OC
outcome [1]: inactive
AC50 [2]: 21.7 µM (active)
outcome [3]: inactive
outcome [8]: inactive
outcome [5]: inactive
outcome [6]: inactive
outcome [7]: inactive

CC1(C)[C@@H]2CC[C@@]1(C)C(=O)C2
outcome [1]: inactive
outcome [2]: inactive
outcome [8]: inactive
outcome [4]: inactive
outcome [5]: inactive
outcome [9]: inactive
outcome [6]: inactive
outcome [7]: inactive

CCNc1nc(NC(C)(C)C)nc(OC)n1
outcome [1]: inactive
AC50 [2]: 10.3 µM (active)
outcome [3]: inactive
outcome [4]: inactive
outcome [5]: inactive
outcome [9]: inactive
outcome [6]: inactive
outcome [7]: inactive

C=C(C)C1CC=C(C)C(OC(C)=O)C1 (centres undefined)
outcome [1]: inactive
outcome [2]: inactive
outcome [3]: inactive
outcome [4]: inactive
outcome [5]: inactive
outcome [6]: inactive
outcome [7]: inactive

c1ccc(-c2nc3ccccc3[nH]2)cc1
outcome [1]: inactive
AC50 [2]: 27.4 µM (active)
outcome [3]: inactive
outcome [4]: inactive
outcome [5]: inactive
outcome [9]: inactive
outcome [6]: inactive
outcome [7]: inactive

C[Si](C)(C)N[Si](C)(C)C
outcome [1]: inactive
outcome [2]: inactive
outcome [8]: inactive
outcome [4]: inactive
outcome [5]: inactive
outcome [9]: inactive
outcome [6]: inactive
outcome [7]: inactive

CCOC(=O)C1=NN(c2ccc(Cl)cc2Cl)C(C)(C(=O)OCC)C1 (centres undefined)
outcome [1]: inactive
AC50 [2]: 9.36 µM (active)
outcome [3]: inactive
outcome [4]: inactive
outcome [5]: inactive
outcome [9]: inactive
outcome [7]: inactive

C=CCCCCCCCCOC(C)=O
outcome [1]: inactive
outcome [2]: inactive
outcome [8]: inactive
outcome [4]: inactive
outcome [5]: inactive
outcome [9]: inactive
outcome [6]: inactive
outcome [7]: inactive

N#Cc1ccc(C(c2ccc(C#N)cc2)n2cncn2)cc1
outcome [1]: inactive
outcome [2]: inactive
outcome [3]: inactive
outcome [4]: inactive
outcome [5]: inactive
outcome [9]: inactive
outcome [6]: inactive
outcome [7]: inactive

CCc1cccc(C)c1N
outcome [1]: inactive
AC50 [2]: 47.7 µM (active)
outcome [3]: inactive
outcome [4]: inactive
outcome [5]: inactive
outcome [9]: inactive
outcome [6]: inactive
outcome [7]: inactive

CCc1cccc(CC)c1
outcome [1]: inactive
outcome [2]: inactive
outcome [3]: inactive
outcome [4]: inactive
outcome [5]: inactive
outcome [9]: inactive
outcome [6]: inactive
outcome [7]: inactive

Cc1noc(NS(=O)(=O)c2ccc(N)cc2)c1C
outcome [1]: inactive
outcome [2]: inactive
outcome [3]: inactive
outcome [4]: inactive
outcome [5]: inactive
outcome [9]: inactive
outcome [6]: inactive
outcome [7]: inactive

O=C(Nc1ccccc1)c1cc(Cl)ccc1O
outcome [1]: inactive
AC50 [2]: 25.6 µM (active)
AC50 [8]: 15.5 µM (active)
outcome [4]: inactive
AC50 [5]: 3.65 µM (active)
AC50 [9]: 5.55 µM (active)
outcome [6]: inactive
outcome [7]: inactive

Clc1cccnc1
outcome [1]: inactive
AC50 [2]: 27 µM (active)
outcome [3]: inactive
outcome [4]: inactive
outcome [5]: inactive
outcome [6]: inactive
outcome [7]: inactive

CCOC(=O)/C=C\C(=O)OCC
outcome [1]: inactive
outcome [2]: inactive
AC50 [3]: 7.64 µM (active)
outcome [8]: inactive
outcome [5]: inactive
outcome [9]: inactive
outcome [6]: inactive
outcome [7]: inactive

N=C1C=CC(=C(c2ccc(N)cc2)c2ccc(N)cc2)C=C1
AC50 [1]: 37.8 µM (active)
AC50 [2]: 56.6 µM (active)
outcome [3]: inactive
outcome [8]: inactive
outcome [5]: inactive
AC50 [9]: 26 µM (active)
outcome [6]: inactive
AC50 [7]: 81.3 µM (active)

O=S(=O)(O)c1ccc(Nc2nc(Nc3ccc(C=Cc4ccc(Nc5nc(Nc6ccc(S(=O)(=O)O)cc6)nc(N(CCO)CCO)n5)cc4S(=O)(=O)O)c(S(=O)(=O)O)c3)nc(N(CCO)CCO)n2)cc1
outcome [1]: inactive
AC50 [2]: 21.2 µM (active)
outcome [3]: inactive
outcome [8]: inactive
outcome [5]: inactive
outcome [9]: inactive
outcome [6]: inactive
outcome [7]: inactive

CC(C)CCOCc1ccccc1
outcome [1]: inactive
outcome [2]: inactive
outcome [8]: inactive
outcome [4]: inactive
outcome [5]: inactive
outcome [9]: inactive
outcome [7]: inactive

Nc1ccc(C(=O)OCCCOC(=O)c2ccc(N)cc2)cc1
outcome [1]: inactive
AC50 [2]: 27.5 µM (active)
outcome [4]: inactive
outcome [5]: inactive
outcome [9]: inactive
outcome [6]: inactive
AC50 [7]: 63.7 µM (active)

[Cl][Eu]([Cl])[Cl]
outcome [1]: inactive
outcome [2]: inactive
outcome [4]: inactive
outcome [5]: inactive
outcome [9]: inactive
outcome [6]: inactive
outcome [7]: inactive

O=c1c(O)c(-c2ccc(O)cc2O)oc2cc(O)cc(O)c12
AC50 [2]: 26.5 µM (active)
outcome [4]: inactive
outcome [5]: inactive
outcome [9]: inactive
outcome [6]: inactive
outcome [7]: inactive

C=CCNCC=C
outcome [1]: inactive
AC50 [2]: 52.1 µM (active)
outcome [4]: inactive
outcome [5]: inactive
outcome [9]: inactive
outcome [6]: inactive
outcome [7]: inactive

Nc1ccnc(=O)[nH]1
outcome [2]: inactive
outcome [3]: inactive
outcome [8]: inactive
outcome [4]: inactive
outcome [5]: inactive
outcome [9]: inactive
outcome [6]: inactive
outcome [7]: inactive

CCCCCC(=O)OCC
outcome [1]: inactive
outcome [2]: inactive
outcome [8]: inactive
outcome [4]: inactive
outcome [5]: inactive
outcome [6]: inactive
outcome [7]: inactive

Oc1ccc(/C=C/c2cc(O)cc(O)c2)cc1
outcome [2]: inactive
AC50 [3]: 100 µM (active)
outcome [8]: inactive
outcome [4]: inactive
outcome [5]: inactive
AC50 [9]: 26.9 µM (active)
outcome [6]: inactive
AC50 [7]: 137 µM (active)

CC(=O)/C=C/C1C(C)=CCCC1(C)C (centres undefined)
AC50 [2]: 5.09 µM (active)
outcome [8]: inactive
outcome [4]: inactive
outcome [5]: inactive
outcome [9]: inactive
outcome [7]: inactive

CCCCCCCCCC[N+](C)(CCCCCCCCCC)CCC[Si](OC)(OC)OC
AC50 [2]: 3.94 µM (active)
AC50 [3]: 19.9 µM (active)
AC50 [8]: 18.2 µM (active)
outcome [4]: inactive
AC50 [5]: 21.1 µM (active)
AC50 [9]: 17 µM (active)
AC50 [6]: 18.1 µM (active)
outcome [7]: inactive

Cc1c(C(=O)c2c[nH]n(C)c2=O)ccc(S(C)(=O)=O)c1C1=NOCC1
AC50 [2]: 14.4 µM (active)
outcome [3]: inactive
outcome [8]: inactive
outcome [4]: inactive
outcome [5]: inactive
outcome [6]: inactive
outcome [7]: inactive

CCCCC1C(=O)N(c2ccccc2)N(c2ccccc2)C1=O
AC50 [2]: 1.44 µM (active)
outcome [8]: inactive
outcome [5]: inactive
outcome [9]: inactive
outcome [6]: inactive
outcome [7]: inactive

O=C(O)c1ccc2c(c1)C(=O)OC2=O
outcome [1]: inactive
outcome [2]: inactive
outcome [4]: inactive
outcome [5]: inactive
outcome [6]: inactive
outcome [7]: inactive
